# Test results: PubChem BioAssay AID1224903 (Bradner/Qi Labs at DFCI, 2016)
# Several values for one entry are separate records, joined by “and”; a condition that tells them apart may be missing. Identical values can stand only once. The campaign covered roughly 66,000 compounds. About 720 (1.1%) were called active. Cut-off read from the data, not from the text of the source: active = normalised signal below about 0.5; inactive = the rest, inconclusive results apart. Many of the other results were omitted from the sample, so actives are more common in it than they were.
# Target: Chromobox protein homolog 7 (Homo sapiens) (UniProt O95931)
# Sequence (O95931 whole entry, looked up): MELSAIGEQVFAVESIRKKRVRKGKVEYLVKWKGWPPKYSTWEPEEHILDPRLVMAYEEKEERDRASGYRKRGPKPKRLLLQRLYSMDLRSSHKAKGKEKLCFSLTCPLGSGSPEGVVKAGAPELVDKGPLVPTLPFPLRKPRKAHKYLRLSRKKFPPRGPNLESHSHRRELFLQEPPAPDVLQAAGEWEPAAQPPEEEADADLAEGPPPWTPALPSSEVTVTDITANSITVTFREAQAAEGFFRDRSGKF
# Test: CBX7 chromodomain binding inhibitors, primary screen, biochemical, AlphaScreen (AID 1224903)
# Conditions: AlphaScreen His6-CBX7 / biotin-H3K27me3 peptide binding, stronger effect = lower value; z-score: measured here: z-score of CBX7 signal
SMILES,normalised signal (fraction of DMSO),z-score
CC1CCN(c2c(NCc3ccc(C(=O)NCc4ccccc4)cc3)c(=O)c2=O)CC1,0.993 (inactive),-0.292
CCN1CCCC1CNC(=O)c1ccc2c(c1)N(Cc1ccccc1)CCS2 (stereo unspecified),0.92 (inactive),-0.106
Cc1ccc(Cl)cc1N1CCN(C(=O)Cn2ncc3c2-c2ccccc2OC3)CC1,0.728 (inactive),-7.81
C=CCN(CC=C)S(=O)(=O)c1ccc(C(=O)Nc2nnc(-c3cccs3)o2)cc1,0.877 (inactive),-3.03
Cc1cccc(CCNC(=O)CCCNS(=O)(=O)c2ccc3c(c2)CCC(=O)N3)c1,1.06 (inactive),2.11
COc1ccc(CNC(=O)C2CCN(S(=O)(=O)c3c(C)noc3C)CC2)cc1,1.02 (inactive),0.788
COc1ccccc1Nc1nc(-c2ccc(Br)cc2)cs1,0.904 (inactive) and 0.953 (inactive),-2.04 and -0.747
COc1ccc(Nc2cc(C(=O)NC3CC3)c3ccccc3n2)c(OC)c1,0.865 (inactive),-2.17
CCOC(=O)C1CCCN(c2c(N3CC(C)CC(C)C3)c(=O)c2=O)C1 (stereo unspecified),0.898 (inactive),-2.3
COc1ccccc1N1CCN(C(c2cccs2)C(C)NC(=O)c2ccc3c(c2)OCO3)CC1 (stereo unspecified),0.905 (inactive),-2.32
COc1cc(OC)cc(C(=O)Nc2ccc(-c3nc4ccccc4o3)c(O)c2)c1,0.956 (inactive),-0.356
CCN1CCN(c2ccc(Nc3nc(-c4ccccc4)c4cc(Cl)ccc4n3)cc2)CC1,0.231 (active),-24.9
COc1ccc(-c2noc(CCC(=O)NCc3cccc(OC)c3)n2)cc1,0.872 (inactive),-1.96
Cc1cc(C)cc(OC(C)C(=O)N(Cc2ccc(Cl)cc2)C2CCS(=O)(=O)C2)c1 (stereo unspecified),0.978 (inactive),-0.282
Cc1ccc2[nH]c(C)c(CCNS(=O)(=O)c3ccc(C)c(C)c3C)c2c1,0.951 (inactive),-0.467
COc1cccc(-n2ccnc2SCC(=O)Nc2ccc(Br)cc2)c1,0.458 (active),-0.719
COc1ccc(OCc2nc(C#N)c(N(C)Cc3ccccc3)o2)cc1,0.575 (inactive),-2.65
Cc1ccc(OCc2nc(C#N)c(N3CCCC3)o2)cc1,0.417 (active),-10.6
c1ccc(SCCc2ccc3cc(-c4ccccc4)cn3c2)cc1,0.986 (inactive),-0.335
CCOC(=O)c1cc(-c2ccccc2)n(-c2cccc(C(=O)Nc3nccs3)c2)c1C,0.944 (inactive),-1.01
CCOc1ccc(-c2nnc(Nc3ccc(C(N)=O)cc3)c3ccccc23)cc1,0.436 (active),-2.64
CCOC(=O)c1cnc2c(C)cc(C)cc2c1Nc1ccccc1CC,1.15 (inactive),1.45
O=C(NCCCc1ccccc1)c1ccc2c(c1)N(Cc1ccccc1)CCS2,0.992 (inactive),-0.011
O=C(Nc1ccc(-c2nc3ccccc3o2)c(O)c1)c1cccc(F)c1,1.11 (inactive),2.16
CCc1nc2ccc(C(=O)NCC(OC)OC)cc2nc1CC,1.13 (inactive),0.801
Cc1ccc(NC(=O)C2CCCN(S(=O)(=O)c3cccc4cccnc34)C2)cc1F (stereo unspecified),1.02 (inactive),0.516
CCCCCCNC(=O)c1c[nH]c2ccc(S(=O)(=O)N(CC)c3cccc(C)c3)cc2c1=O,1.08 (inactive),1.26

SMILES,normalised signal (fraction of DMSO),z-score
O=C(COc1ccc(Cl)cc1)NCc1nnc(SCC(=O)NCC2CCCO2)o1 (stereo unspecified),1.04 (inactive),1.76
O=C(NCCCc1nc2ccccc2n1Cc1ccccc1F)c1ccc(F)cc1,0.957 (inactive),-1.01
CCN(C(=O)Cc1nc(N)n[nH]1)C1(C(=O)Nc2ccc(C)cc2)CCCCC1,0.791 (inactive),-3.79
Cc1ccc(Cn2nnc3c(=O)n(Cc4c(F)cccc4Cl)cnc32)cc1,0.864 (inactive),-2.23
O=C(NC1CCCC1)c1nn2c(C(F)(F)F)cc(-c3ccc(F)cc3)nc2c1Cl,1.08 (inactive),0.569
Cc1ccc(C(C)C)cc1OCC(O)Cn1cnc2ccccc21 (stereo unspecified),0.815 (inactive),-2.55
Cc1cc(NCC(C)c2ccccc2)n2ncnc2n1 (stereo unspecified),1.03 (inactive),0.546
Cc1ccc(-c2nc3c(C)cccn3c2Nc2ccc3c(c2)OCCO3)cc1,0.63 (inactive),-13.9
Cc1ccc(C(=O)CN2C3=NCCN3c3ccccc32)cc1,0.994 (inactive),-0.186
O=C(Nc1ccccc1F)c1cc2c(s1)-c1ccccc1OC2,1.53 (inactive),15.1
CC1CCC(NC(=O)C2c3ccccc3C(=O)N2Cc2ccc3c(c2)OCO3)CC1 (stereo unspecified),1.04 (inactive),0.918
Cc1ccc(Nc2cc(C(=O)O)c3ccccc3n2)cc1,1.11 (inactive),1.21
Cc1ccc(-c2nnc(Nc3ccc(OCC(N)=O)cc3)c3ccccc23)cc1S(=O)(=O)NC(C)C,0.723 (inactive),-5.21
CCCCCC(O)(CCN1CCCCC1)c1ccccc1 (stereo unspecified),1.09 (inactive),2.44
O=C(Nc1ccccc1C(F)(F)F)N1CCN(c2ccc3nnc(-c4ccccc4)n3n2)CC1,0.759 (inactive),-3.38
CCOC(=O)c1sc(NC(=O)c2ccc(OCC)cc2)nc1-c1ccccc1,0.993 (inactive),-0.166
COc1ccc2[nH]c(C)c(CCNS(=O)(=O)c3cc(Br)ccc3OC)c2c1,0.363 (active),-0.634
CC(=O)Nc1ncc2c(n1)CC(c1cccs1)CC2=O (stereo unspecified),0.997 (inactive),-0.0863
COc1ccc(C2CC(=O)N(CC(=O)Nc3ccc(C)c(Cl)c3)c3ccccc3S2)cc1 (stereo unspecified),0.931 (inactive),-1.15
O=C(Nc1ccc2c(c1)OCO2)c1cnc2ccccn2c1=O,0.987 (inactive),-0.351
CCCCNC(=O)c1cc(Nc2ccc(CC)cc2)nc2ccccc12,0.991 (inactive),-0.251
Cc1cc(C)cc(NS(=O)(=O)c2cnc[nH]2)c1,1.01 (inactive),0.0588
COc1cccc(-n2ccnc2SCC(=O)Nc2ccc(OC(F)(F)F)cc2)c1,0.995 (inactive),-0.0932
Cc1cc(=O)n2nc(N3CCCC(C(=O)N4CCCCC4)C3)sc2n1 (stereo unspecified),1.09 (inactive),0.832
CCOc1ccc(C(=O)Nc2c3c(nn2-c2cccc(C)c2C)CSC3)cc1,1.01 (inactive),0.119
CCN1CCN(CCCNC(=O)c2ccc3c(c2)N(Cc2ccc(F)cc2)CCS3)CC1,0.904 (inactive),-4.6
